Measured values: PubChem BioAssay (EPA / NIEHS)
Inconclusive results are not listed. The source made the active and inactive calls. Rule for the calls: active = hit-call score of the fitted dose curve at least 0.9, where 1 is the maximum; inconclusive = response in the unintended direction; inactive = score below 0.9.

Target: Nuclear receptor subfamily 1 group I member 2 (Homo sapiens) (UniProt O75469)
Assay: NVS_NR_hPXR: NovaScreen (NVS) Nuclear Receptor Binding Assay for human Pregnane X Receptor (PXR) (AID 2283365);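 note: a drop in FRET signal versus DMSO baseline means the compound binds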
Summary of the method: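 Binding was measured by time-resolved fluorescence resonance energy transfer after a 2 h exposure of extracted human PXR protein without cells. Compounds were first tested at 25 uM in duplicate, with concentration series for actives; DMSO defined baseline.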

Chain of Nuclear receptor subfamily 1 group I member 2 (Homo sapiens) (O75469 whole entry, looked up): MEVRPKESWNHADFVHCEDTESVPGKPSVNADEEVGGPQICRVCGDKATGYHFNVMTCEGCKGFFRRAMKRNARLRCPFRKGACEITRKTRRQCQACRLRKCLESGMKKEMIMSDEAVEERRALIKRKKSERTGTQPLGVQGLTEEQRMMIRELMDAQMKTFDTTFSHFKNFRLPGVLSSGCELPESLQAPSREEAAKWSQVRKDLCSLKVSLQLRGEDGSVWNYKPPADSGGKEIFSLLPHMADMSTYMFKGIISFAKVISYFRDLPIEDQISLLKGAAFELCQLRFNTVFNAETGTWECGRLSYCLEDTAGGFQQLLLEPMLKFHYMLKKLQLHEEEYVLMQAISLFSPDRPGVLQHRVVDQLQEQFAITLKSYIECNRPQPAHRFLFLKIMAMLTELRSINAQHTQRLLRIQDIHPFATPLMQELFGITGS

Which AC50 does the source give for `CCCCCCCCCCCCC[N+](C)(C)Cc1ccccc1` here?
Its AC50 is 3.9 µM (active).

How did the outcome turn out when `CC(C)(C)c1cc(Cc2cc(C(C)(C)C)c(O)c(C(C)(C)C)c2)cc(C(C)(C)C)c1O` was run?
Its outcome is “inactive”.

With `COCCOCCC[Si](C)(O[Si](C)(C)C)O[Si](C)(C)C` as the molecule, how does the outcome read?
The outcome was “inactive”.

With `CCCCCCCC/C=C\CCCCCCCC(=O)N(C)CC(=O)O` as the molecule, how does the outcome read?
The outcome was “inactive”.

For `N#Cc1ccccc1O`, which outcome is on record?
The outcome was “inactive”.

With `CCOC(OCC)OCC` as the molecule, how does the outcome read?
The outcome was “inactive”.

Tested on: guinea pig Dopamine Transporter (DAT), gene 100714898
Assay: NVS_TR_gDAT: NovaScreen (NVS) Transporter Assay for guinea pig Dopamine Transporter (DAT) (AID 2283369);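 note: active compounds lower bound radioligand signal relative to DMSO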
Summary of the method: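 Test chemicals were incubated 2 h with guinea pig striatal membranes and a radioligand; bound label was separated by filtration and counted. Screening ran at 25 uM, followed by concentration-response testing to a 50 uM maximum.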

`c1ccc(C[P+](c2ccccc2)(c2ccccc2)c2ccccc2)cc1` was tested. Which AC50 did it give?
Its AC50 is 15.1 µM (active).

Which AC50 does the source give for `CSc1ccc(O)cc1C` here?
Its AC50 is 19.4 µM (active).

`CCN(CC)c1ccc2c(c1)Oc1cc(N(CC)CC)ccc1C21OC(=O)c2ccccc21` was tested. Which outcome did it give?
Its outcome is “inactive”.

`CCN(CC)c1ccc(N=Nc2ccccc2)cc1` was tested. Which outcome did it give?
The outcome was “inactive”.

For `Cc1ccc(S(=O)(=O)C(I)I)cc1`, which AC50 is on record?
The AC50 was 15.6 µM (active).

Target: Peroxisome proliferator-activated receptor gamma (Homo sapiens) (UniProt P37231)
Assay: NVS_NR_hPPARg: NovaScreen (NVS) Nuclear Receptor Binding Assay for human Peroxisome Proliferator-activated Receptor gamma (PPARg) (AID 2283370)
Summary of the method: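 Fluorescence polarization measures competitive binding to extracted PPARg in a cell-free format. Reading is taken at 2 h; activity is signal loss relative to DMSO. Screening at 25 uM in duplicate preceded confirmatory dose series.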

Chain of Peroxisome proliferator-activated receptor gamma (Homo sapiens) (P37231 whole entry, looked up): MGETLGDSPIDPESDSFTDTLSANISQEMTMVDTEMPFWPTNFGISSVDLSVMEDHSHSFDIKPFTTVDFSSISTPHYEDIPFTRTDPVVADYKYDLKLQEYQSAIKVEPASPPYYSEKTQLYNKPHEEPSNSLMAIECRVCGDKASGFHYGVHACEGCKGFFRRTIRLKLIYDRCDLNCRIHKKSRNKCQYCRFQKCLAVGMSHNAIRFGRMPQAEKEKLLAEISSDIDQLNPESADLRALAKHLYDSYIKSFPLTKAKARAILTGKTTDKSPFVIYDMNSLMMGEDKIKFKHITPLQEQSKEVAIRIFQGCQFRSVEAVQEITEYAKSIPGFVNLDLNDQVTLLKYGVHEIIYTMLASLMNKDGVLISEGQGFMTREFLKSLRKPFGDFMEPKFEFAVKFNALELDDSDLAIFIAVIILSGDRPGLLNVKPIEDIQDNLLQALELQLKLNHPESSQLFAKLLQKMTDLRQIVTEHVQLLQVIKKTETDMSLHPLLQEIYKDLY

For `Cc1ccc([N+](=O)[O-])c(C)c1`, which outcome is on record?
The outcome was “inactive”.

Which outcome does the source give for `CCCCCCCCCCCCC[N+](C)(C)Cc1ccccc1` here?
The outcome was “inactive”.

How did the outcome turn out when `CC(C)(C)c1cc(Cc2cc(C(C)(C)C)c(O)c(C(C)(C)C)c2)cc(C(C)(C)C)c1O` was run?
The outcome was “inactive”.

Which outcome does the source give for `CC(C)Nc1ccc(NC(C)C)c2c1C(=O)c1ccccc1C2=O` here?
Its outcome is “inactive”.

With `COCCOCCC[Si](C)(O[Si](C)(C)C)O[Si](C)(C)C` as the molecule, how does the outcome read?
The outcome was “inactive”.

`CCOC(OCC)OCC` was tested. Which outcome did it give?
Its outcome is “inactive”.
